Screen size: about 5,500 compounds; about 2,000 (36%) were called active. Another 18% or so got no clear call; they are omitted. No stated cut-off is given here; in the data, active means normalized growth mostly below about 0.91 (no sharp cut-off); inconclusive means no clear call, values can overlap the other calls; inactive means mostly above about 0.92. Some of the results follow.
Test: chemical genetic growth profiling, strain panel (AID 1159580);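 further: tested at 20 µM; growth read once vehicle control cultures reached saturation at 30 °C; 1 = growth at the plate median or of vehicle wells; lower values mean less growth of the strain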
Settings: S. cerevisiae deletion strains, growth OD
[1] = locus YAR019C, strain CDC15, hits give low values
[2] = locus YBL105C, strain PKC1, hits give low values
[3] = locus YBR135W, strain CKS1, hits give low values
[4] = locus YBR136W, strain MEC1, hits give low values
[5] = locus YBR160W, strain CDC28, hits give low values
[6] = locus YDL017W, strain CDC7, hits give low values
[7] = locus YDL028C, strain MPS1, hits give low values
[8] = locus YDL101C, strain DUN1, hits give low values
[9] = locus YDL108W, strain KIN28, hits give low values
[10] = locus YDL132W, strain cdc53, hits give low values
[11] = locus YDL214C, strain PRR2, hits give low values
[12] = locus YDR052C, strain DBF4, hits give low values
[13] = locus YDR054C, strain cdc34, hits give low values
[14] = locus YDR226W, strain ADK1, hits give low values
[15] = locus YDR477W, strain SNF1, hits give low values
[16] = locus YER123W, strain YCK3, hits give low values
[17] = locus YER133W, strain GLC7, hits give low values
[18] = locus YFL009W, strain cdc4, hits give low values
[19] = locus YFL029C, strain CAK1, hits give low values
[20] = locus YFR003C, strain YPI1, hits give low values
[21] = locus YFR019W, strain FAB1, hits give low values
[22] = locus YFR028C, strain CDC14, hits give low values
[23] = locus YGR040W, strain KSS1, hits give low values
[24] = locus YGR052W, strain FMP48, hits give low values
[25] = locus YGR092W, strain DBF2, hits give low values
[26] = locus YHR030C, strain SLT2, hits give low values
[27] = locus YHR079C, strain IRE1, hits give low values
[28] = locus YHR082C, strain KSP1, hits give low values
[29] = locus YHR205W, strain SCH9, hits give low values
[30] = locus YIL147C, strain SLN1, hits give low values
[31] = locus YJL095W, strain BCK1, hits give low values
[32] = locus YJL128C, strain PBS2, hits give low values
[33] = locus YJL157C, strain FAR1, hits give low values
[34] = locus YJR016C, strain ILV3, hits give low values
[35] = locus YJR066W, strain TOR1 (second series), hits give low values
[36] = locus YJR066W, strain TOR1, hits give low values
[37] = locus YKL048C, strain ELM1, hits give low values
[38] = locus YKL067W, strain YNK1, hits give low values
[39] = locus YKL101W, strain HSL1, hits give low values
[40] = locus YKL193C, strain SDS22, hits give low values
[41] = locus YKL203C, strain TOR2, hits give low values
[42] = locus YLR113W, strain HOG1, hits give low values
[43] = locus YLR133W, strain CKI1, hits give low values
[44] = locus YLR403W, strain SFP1, hits give low values
[45] = locus YML070W, strain DAK1, hits give low values
[46] = locus YMR001C, strain CDC5, hits give low values
[47] = locus YMR205C, strain PFK2 (second series), hits give low values
[48] = locus YMR277W, strain FCP1, hits give low values
[49] = locus YNL006W, strain LST8, hits give low values
[50] = locus YNL020C, strain ARK1, hits give low values
[51] = locus YNL161W, strain CBK1, hits give low values
[52] = locus YNL183C, strain NPR1, hits give low values
[53] = locus YNL207W, strain RIO2, hits give low values
[54] = locus YNL222W, strain SSU72, hits give low values
[55] = locus YNL307C, strain MCK1 (second series), hits give low values
[56] = locus YOL078W, strain AVO1, hits give low values
[57] = locus YOL136C, strain PFK27, hits give low values
[58] = locus YOR061W, strain CKA2, hits give low values
[59] = locus YOR119C, strain RIO1, hits give low values
[60] = locus YOR231W, strain MKK1, hits give low values
[61] = locus YOR329C, strain SCD5, hits give low values
[62] = locus YPL031C, strain PHO85, hits give low values
[63] = locus YPL153C, strain RAD53, hits give low values
[64] = locus YPL204W, strain HRR25, hits give low values
[65] = locus YPL209C, strain IPL1, hits give low values
[66] = locus YPL256C, strain CLN2, hits give low values
[67] = locus YPR025C, strain CCL1, hits give low values
[68] = locus YPR106W, strain ISR1, hits give low values
[69] = locus YPR111W, strain DBF20, hits give low values
[70] = strain NNK1, hits give low values
[71] = strain TSCII, hits give low values

Measured: normalized growth

O=c1c(-c2ccccc2)c(O)c2cccc3c4c(n1c23)CCCC4
inactive: [1] 0.935 | [2] 0.939 | [3] 0.926 | [4] 0.934 | [5] 0.958 | [6] 0.94 | [7] 0.944 | [8] 0.973 | [9] 0.924 | [10] 0.939 | [12] 0.957 | [14] 0.94 | [18] 0.929 | [19] 0.934 | [20] 0.952 | [22] 0.927 | [30] 0.917 | [32] 0.906 | [34] 0.926 | [40] 0.934 | [46] 0.935 | [48] 0.933 | [49] 0.932 | [51] 0.944 | [53] 0.95 | [54] 0.939 | [56] 0.927 | [61] 0.948 | [65] 0.944 | [67] 0.952 | [68] 0.93 | [69] 0.94 | [71] 0.918
active: [11] 0.39 | [13] 0.823 | [15] 0.342 | [16] 0.304 | [17] 0.459 | [21] 0.233 | [23] 0.439 | [24] 0.266 | [25] 0.172 | [26] 0.139 | [27] 0.182 | [28] 0.186 | [29] 0.314 | [31] 0.272 | [33] 0.243 | [35] 0.336 | [36] 0.26 | [37] 0.485 | [38] 0.414 | [39] 0.323 | [41] 0.283 | [42] 0.26 | [43] 0.376 | [44] 0.263 | [45] 0.318 | [47] 0.56 | [50] 0.282 | [52] 0.278 | [55] 0.167 | [57] 0.195 | [58] 0.249 | [59] 0.382 | [60] 0.25 | [62] 0.246 | [63] 0.305 | [64] 0.273 | [66] 0.228 | [70] 0.732

Cn1nc(-c2ccccc2)c(O)c(N=Nc2ccccc2)c1=O
inactive: [1] 0.964 | [2] 0.972 | [3] 0.957 | [4] 0.96 | [5] 0.976 | [6] 0.983 | [7] 0.963 | [8] 0.972 | [9] 0.962 | [10] 0.968 | [11] 0.906 | [12] 0.985 | [13] 0.971 | [14] 0.971 | [15] 0.917 | [16] 0.858 | [17] 0.898 | [18] 0.969 | [19] 0.969 | [20] 0.971 | [21] 0.898 | [22] 0.974 | [23] 0.905 | [24] 0.998 | [25] 0.913 | [26] 0.931 | [27] 0.982 | [28] 0.964 | [29] 0.943 | [30] 0.964 | [31] 0.993 | [32] 0.95 | [33] 0.89 | [34] 0.976 | [35] 0.854 | [36] 0.981 | [37] 0.944 | [38] 0.906 | [39] 0.921 | [40] 0.968 | [41] 0.98 | [42] 0.953 | [43] 0.944 | [44] 0.89 | [45] 0.885 | [46] 0.961 | [47] 0.937 | [48] 0.973 | [49] 0.967 | [50] 0.927 | [51] 0.965 | [52] 1 | [53] 0.964 | [54] 0.966 | [55] 0.941 | [56] 0.968 | [57] 0.907 | [58] 0.864 | [59] 0.952 | [60] 0.95 | [61] 0.974 | [62] 0.918 | [63] 0.914 | [64] 0.93 | [65] 0.972 | [66] 0.998 | [67] 0.97 | [68] 0.977 | [69] 0.988 | [70] 0.966 | [71] 0.963
